A selection: hits, their analogues and other compounds. The true share with any hit is near 4.3%.
SMARCA2 act: activators of SMARCA2 function | MG213 cells, MMTV-luciferase reporter, dexamethasone, overnight | activation, % at 9.1 µM | hit rate 1% among 370,000; in the data active means activation above about 7.8%
AF4-AF9 inh: blocks AF4 peptide binding to human AF9; hit rate 0.47% among 350,000; inhibition, % at 10 µM; P42568; AlphaScreen, biotin-AF4 peptide binding to FLAG-AF9; AID 651704;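 active means every replicate reaching a set inhibition limit, whatever the replicate mean, cut at about 25% in these data; inconclusive means mean inhibition reaches that limit but some replicates miss it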
Target sequence (P42568 whole entry, looked up): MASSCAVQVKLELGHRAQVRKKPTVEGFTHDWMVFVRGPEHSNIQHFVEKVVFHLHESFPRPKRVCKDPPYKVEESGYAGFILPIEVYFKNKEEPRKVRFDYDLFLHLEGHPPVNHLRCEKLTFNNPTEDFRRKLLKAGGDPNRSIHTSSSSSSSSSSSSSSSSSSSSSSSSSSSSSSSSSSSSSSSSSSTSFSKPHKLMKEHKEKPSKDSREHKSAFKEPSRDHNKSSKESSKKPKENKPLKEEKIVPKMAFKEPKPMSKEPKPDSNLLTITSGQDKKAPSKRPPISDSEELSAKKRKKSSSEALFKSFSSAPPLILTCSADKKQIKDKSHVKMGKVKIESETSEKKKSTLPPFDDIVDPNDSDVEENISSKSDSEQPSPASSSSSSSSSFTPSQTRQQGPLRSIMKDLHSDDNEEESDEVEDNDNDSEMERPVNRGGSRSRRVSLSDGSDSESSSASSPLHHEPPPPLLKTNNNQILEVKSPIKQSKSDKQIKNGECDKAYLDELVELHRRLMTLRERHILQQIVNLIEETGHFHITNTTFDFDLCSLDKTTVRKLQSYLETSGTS
esBAF inh: inhibitors of esBAF chromatin remodeling in mouse ES cells; Bmi1-luciferase knock-in reporter, 24 h; 100% = twice the neutral-well signal; hit rate 2% among 350,000; reporter increase, % at 12.5 µM; in the data active means activation above about 40%; inconclusive means no clear call, values can overlap the other calls;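 further: a rise in the Bmi1 reporter signal indicates esBAF inhibition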
MITF act: increases MITF-driven TRPM1 promoter luciferase signal | activation, % at 12.5 µM | AID 588334 | hit rate 0.75% among 300,000 | SK-MEL-5 TRPM1-promoter luciferase, 24 h; % of positive control, neutral wells = 0;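 active means mean activation of at least 80% with every replicate also reaching 80%; inconclusive means mean reaches 80% but some replicate falls short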
FGF22 binding: FGF22 (human) thermal shift binding | Q9HCT0 | recombinant FGF22 thermal shift, SYPRO orange fluorescence; percent of sucrose octasulfate shift, DMSO zero | activity (Tm shift, normalised), % at 9.99 µM | hit rate 1.5% among 340,000 | AID 651658;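 active means mean Tm shift, scaled 0 neutral to 100 positive control, at about 1.3% or above, every replicate too, limit read from the data; inconclusive means no clear call, values can overlap the other calls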
Wnt bcat act: Wnt/beta-catenin pathway activation. hit rate 1.2% among 300,000. Wnt/beta-catenin reporter cell assay, activator, plate reader. activation, % at 9.35 µM; in the data active means activation above about 30%, passing the limit was not always enough; inconclusive means no clear call, values can overlap the other calls
A number is an active result; . = inactive; ? = inconclusive; / = not tested or not shown.

SMILES	SMARCA2 act	AF4-AF9 inh	esBAF inh	MITF act	FGF22 binding	Wnt bcat act
COc1ccc(C2=NOC(C)(c3sc(-c4ccc(Cl)cc4)nc3C)C2)cc1 (stereo not drawn)	.	.	/	/	.	.
O=C(Nc1ccc(F)cc1)N1CCCCN2[C@H](C1)[C@H](c1ccc(-c3ccccc3F)cc1)[C@@H]2CO	/	.	/	/	.	/
CCCN(C)C[C@@H]1Oc2ncc(-c3ccccc3OC)cc2C(=O)N([C@@H](C)CO)C[C@H]1C	/	.	/	/	/	/
C=CCN(C(=O)c1csnn1)C(C(=O)NCc1ccc(F)cc1)c1ccccc1F (stereo not drawn)	.	.	.	.	43	.
COc1ccc(-c2nn(-c3ccccc3)cc2C#N)cc1	.	/	45.5	104.6	/	/
O=C(c1ccc(Cl)cc1)c1cnc(-c2ccccc2)s1	.	/	.	/	/	/
CCCCCCCCNC(=O)c1cccnc1SCC(=O)Nc1ccccc1OC	.	.	/	.	39	.
Cn1cc(S(=O)(=O)Nc2ccc(Oc3ccccc3)cc2)c(=O)n(C)c1=O	.	.	.	.	.	.
COC(=O)N/N=C/c1ccccc1Cl	.	.	/	.	.	.
CC(C)N(C[C@@H]1[C@@H](c2ccccc2)[C@@H](CO)N1S(C)(=O)=O)C(=O)CN(C)C	/	.	.	/	.	/
CC(C)NC(=O)Nc1ccc2c(c1)C(=O)N([C@H](C)CO)C[C@H](C)[C@H](CN(C)Cc1ccc(Cl)c(Cl)c1)OCCCC[C@@H](C)O2	/	.	.	/	.	/
NC(=O)c1cnn(-c2cc(Oc3ccccc3)ncn2)c1N	.	.	.	87	.	.
COc1ccc2nc3ccccc3nc2c1NC(=O)c1ccccc1Cl	.	.	/	.	42.9	.
CC(C)(C)N(Cc1ccccc1)C(=O)CN1C(=O)c2ccccc2C1=O	.	.	46	.	.	.
CC(=O)c1ccc(OC(C)c2nc3ccccc3s2)cc1 (stereo not drawn)	.	.	53.0	.	.	.
COc1ccc(OC)c(N/C(=N/c2nc(C)cc(C)n2)NC(C)=O)c1	.	27.1	.	/	.	.
COc1ccccc1C(=O)Nc1cccc(SC)c1	.	/	/	.	/	.
Fc1ccccc1-c1nc(-c2ccc(-c3nn[nH]n3)cc2)no1	.	.	.	.	/	39.1
COC(=O)c1cnc2ccccc2n1	7.8	/	.	.	/	.
Cc1ccc(NC(=O)c2ccc(-n3cccn3)c([N+](=O)[O-])c2)cc1	.	/	.	.	/	.
CO[C@H]1CN(C)C(=O)c2ccc(NC(=O)C3CCCC3)cc2OC[C@@H](C)N(C(=O)CC2CC2)C[C@@H]1C	/	.	.	/	.	/
COc1ccc(NC(=O)Nc2ccc3c(c2)C(=O)N([C@@H](C)CO)C[C@@H](C)[C@H](CN(C)Cc2ccccc2)OCCCC[C@H](C)O3)cc1	/	.	.	/	.	/
COc1ccc(C(=O)Nc2cccnc2Sc2ccc(Cl)cc2)cc1	.	.	/	/	29.0	.
Clc1ccc(OCc2nc3ccccc3[nH]2)cc1	.	.	85.2	88.0	.	.
O/N=C/c1ccccc1OCc1ccccc1Cl	.	/	.	.	/	/
SMILES	SMARCA2 act	AF4-AF9 inh	esBAF inh	MITF act	FGF22 binding	Wnt bcat act
Cc1nc2ccccn2c1-c1nnco1	.	/	.	.	/	.
CCN(CC)CCOCCn1c(C)ccc1C	.	.	.	.	42.9	.
COc1cccc(NC(=S)Nc2cccc3ccccc23)c1	.	.	55.4	.	.	.
C/C=C/c1ccc2c(c1)O[C@@H](CN(C)C(=O)c1ccncc1)[C@@H](C)CN([C@@H](C)CO)S2(=O)=O	/	.	.	/	.	/
CO[C@H]1CC[C@H]2CCN(C)C(=O)C[C@H](c3ccccc3)CN(C)C(=O)c3cccc(C#N)c3OC[C@@H]1O2	/	.	.	/	.	/
CN(C)C(=O)/C(=C/c1cn(-c2ccccc2)nc1-c1cccc([N+](=O)[O-])c1)NC(=O)c1ccccc1	.	/	.	.	/	56.4
COc1ccccc1-c1nc(-c2ccc(C(=O)O)cc2)no1	.	.	.	.	.	.
CCOc1ccc(CNc2ccc3c(c2)nc(C)n3C)cc1	.	/	/	.	/	/
COc1ccc2c3c([nH]c2c1)[C@@H](CO)N(S(=O)(=O)c1cn(C)cn1)CC31CCN(Cc2ccccc2F)CC1	/	.	/	/	.	/
O=Cc1coc([B-](F)(F)F)c1	.	.	/	/	.	.
O=C(Nc1ccccc1)NC1CCCCC1	.	/	46	.	/	/
COc1ccc(-c2ccc([C@H]3[C@H](CO)N4C(=O)CN(Cc5ccc(F)cc5)C[C@@H]34)cc2)cc1	/	.	/	/	/	/
O=C(Nc1ccc2c(c1)CCC2)c1cc(F)cc(F)c1	.	.	47	83	.	.
Fc1cccc(CSc2ncnc3c2ncn3C2CCCCO2)c1 (stereo not drawn)	.	.	83	98	/	.
Cn1c(NC(=O)c2ccc(Cl)cc2)cc(=O)n(C)c1=O	.	.	/	.	43.6	.
Cc1cc(=O)n2[nH]c(-c3ccc(Cl)cc3)cc2n1	7.8	/	?	.	/	/
Cc1c(C(=O)Nc2ccccc2F)cnn1-c1ccccc1	.	.	.	88	.	.
COc1ccccc1-c1cn(CC[C@@H]2CC[C@H](NC(=O)CCN3CCCCC3)[C@@H](CO)O2)nn1	/	.	.	/	.	/
Cc1occc1C(=O)Nc1sc2c(c1C(N)=O)CCCCC2	.	/	47.2	.	/	/
CCc1nc(N2[C@H](C#N)[C@@H](c3ccccc3-c3ccc(F)cc3)[C@H]2CO)sc1C	/	.	/	/	/	/
Cc1ccc2cc(/C=C/C(=O)c3ccco3)c(Cl)nc2c1	.	.	/	/	.	60.2
CC(=O)Nc1ccc(C(=O)COC(=O)C2CC2)c(F)c1	.	.	.	126	.	38
CC(=O)Nc1ccn(-c2ccccc2)n1	.	/	.	/	/	.
CCCC#Cc1ccc2c(c1)O[C@H](CN(C)C(=O)NC(C)C)[C@H](C)CN([C@@H](C)CO)S2(=O)=O	/	.	.	/	.	/
COc1ccc(S(=O)(=O)Nc2ccc3c(c2)C(=O)N([C@@H](C)CO)C[C@@H](C)[C@@H](CN(C)Cc2ccc(C(=O)O)cc2)OCCCC[C@@H](C)O3)cc1	/	.	.	/	.	/
SMILES	SMARCA2 act	AF4-AF9 inh	esBAF inh	MITF act	FGF22 binding	Wnt bcat act
C[C@@H]1CN([C@@H](C)CO)C(=O)c2cc(N(C)C)ccc2O[C@@H]1CN(C)Cc1ccccc1	/	.	.	/	.	/
Cc1ccc(CN2CCN(Cc3cn(C)nc3C)CC2CCO)o1 (stereo not drawn)	.	.	/	.	43	.
Cc1ccc(C(=O)Nc2cccc(C(=O)NC3CCCC3)c2)cc1	.	.	49.8	.	.	.
COc1ccc(OCc2n(CC(=O)OC3CC(C)CCC3C(C)C)c3ccccc3[n+]2C)cc1 (stereo not drawn)	.	?	.	.	.	.
CCOc1cccc(C(=O)NC(=S)Nc2cccnc2)c1	.	/	/	.	/	/
C[C@H]1CN([C@@H](C)CO)C(=O)c2cc(C#Cc3cccc(F)c3)cnc2O[C@H]1CN(C)CC1CCCC1	/	.	.	/	.	/

Bioassay records deposited in PubChem by several laboratories.
